EBV LMP1 NFkB – Epstein-Barr LMP1 NF-kappaB reporter inhibition; hit rate 0.69% among 350,000; inhibition, % at 12.5 µM; LMP1-induced NF-kappaB luciferase reporter cells, luminescence; in the data active = inhibition above about 41%; inconclusive = no clear call, values can overlap the other calls;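 also: 0% = neutral control wells and 100% = reference inhibitor control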
Env fusion inh – inhibitors of HIV Env-mediated cell fusion. HeLa-JRFL Env/CEM21 cell fusion, luciferase. inhibition, % at 12.3 µM. hit rate 1.1% among 360,000. AID 651610;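 active = mean replicate inhibition score of at least 50 and every replicate individually at or above 50; inconclusive = only one of the two criteria met; inactive = mean below 50 and not all replicates reaching 50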;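 also: 0% = plate neutral controls and 100% = maraviroc near 300 nM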
N-glyco inh – N-linked glycosylation inhibition. D54 ERlucT glycosylation luciferase reporter, 24 h; percent of 100 nM tunicamycin response. reporter increase, % at 12.5 µM. hit rate 0.23% among 360,000. AID 588692;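 active = mean luciferase reporter signal, scaled so untreated is 0 and the glycosylation-blocking control 100, at or above a set limit in every replicate; inconclusive = mean reaches the limit but not every replicate does; inactive = mean below the limit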;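 also: luciferase carries N-glycosylation sites so blocking glycosylation raises the light; 0% = median of neutral control wells and 100% = median of 100 nM tunicamycin wells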
Shn3 inh set2 – inhibitors of Schnurri-3 3'UTR reporter in osteoblasts. inhibition, % at 12.5 µM. Clone20 osteoblast Shn3 3'UTR firefly luciferase, 24 h. hit rate 0.52% among 360,000. AID 588674;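 active = mean inhibition of at least 75% with every replicate also reaching 75%; inconclusive = mean inhibition at least 75% but some replicate below; inactive = mean inhibition below 75%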;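 also: 0% = median of neutral control wells and 100% = pilot-screen positive control compound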
PAX8 reporter – PAX8 transcriptional activity inhibition | RMG-I TPO-luciferase reporter, SteadyGlo, 24 h | inhibition, % at 12.6 µM | hit rate 1.2% among 360,000 | AID 652154;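 active = mean replicate inhibition at least 60% with every replicate also reaching 60%; inconclusive = only one of the two criteria is met; inactive = mean below 60% and not all replicates reaching 60%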;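 also: luciferase light reporting Pax8 driven TPO promoter activity; plate controls were median of neutral control wells for no effect and mitoxantrone controls for full effect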
NSD2 HMT inh – inhibitors of human histone methyltransferase NSD2; AID 743445; inhibition, % at 12.5 µM; NSD2 peptide methylation, AlphaScreen, 120 min; hit rate 0.54% among 310,000; in the data active = inhibition above about 50%
* hit, by the source's call; [ ] = dose if it differs, or a comment. Only some compounds are listed: those with a hit (about 2.8% of all), similar ones and a draw of the others.

`O=C(/C=C/c1ccccc1)c1ccc2c(c1)OCCCCO2` gave EBV LMP1 NFkB -45.4, Env fusion inh -165.2, N-glyco inh 8.7, Shn3 inh set2 -70.6, PAX8 reporter -145.0 and NSD2 HMT inh 13.9.
For CCNC(=O)CC1C(=O)N(CC)C(=S)N1NC(=O)c1cccnc1 (stereo not drawn) the results were EBV LMP1 NFkB 73.6*, Env fusion inh -9.3, N-glyco inh 3.2, Shn3 inh set2 2.9, PAX8 reporter -11.0 and NSD2 HMT inh -0.8.
For Cc1noc(C)c1S(=O)(=O)N(C)C[C@@H]1Oc2ccc(NC(=O)Nc3ccc(F)cc3)cc2CC(=O)N([C@@H](C)CO)C[C@@H]1C the results were Env fusion inh 55.3*[16.7 µM] and PAX8 reporter 9.0.
`CC(=O)Nc1ccccc1NC(=O)c1ccc(C)cc1C` gave EBV LMP1 NFkB -0.1, Env fusion inh 11.0, N-glyco inh 1.8, Shn3 inh set2 13.9, PAX8 reporter -2.9 and NSD2 HMT inh -0.8.
CCOC(=O)N1CCC(n2c(SCC(=O)N3CCC(C)CC3)nc3ccccc3c2=O)CC1 was read as EBV LMP1 NFkB -5.7, Env fusion inh 54.4*, N-glyco inh -6.0, Shn3 inh set2 26.0, PAX8 reporter 31.3 and NSD2 HMT inh -0.2.
For Cc1noc(C)c1NC(=O)Nc1ccc2c(c1)CC(=O)N([C@H](C)CO)C[C@H](C)[C@H](CN(C)C(=O)Nc1ccc(F)cc1)O2 the results were Env fusion inh -17.2[16.7 µM] and PAX8 reporter -19.1.
Screening COc1ccccc1-c1ccc(/C=C2/C=C(C)OC2=O)o1 returned EBV LMP1 NFkB 8.7, Env fusion inh -71.2, N-glyco inh 1.8, Shn3 inh set2 1.1, PAX8 reporter 16.9 and NSD2 HMT inh 1.4.
COCC#Cc1ccc2c(c1)O[C@@H](CN(C)Cc1ccc(F)cc1)[C@H](C)CN([C@@H](C)CO)S2(=O)=O was read as Env fusion inh 4.6[16.7 µM].
`COc1ccc(S(=O)(=O)N(C)C[C@@H]2Oc3ccc(N(C)C)cc3CC(=O)N([C@H](C)CO)C[C@H]2C)cc1` gave Env fusion inh 9.9[16.7 µM] and PAX8 reporter -2.4.
Screening O=C(C[C@@H]1C[C@@H]2c3cc(NC(=O)c4ccc5c(c4)OCO5)ccc3O[C@@H]2[C@@H](CO)O1)NCc1ccc(Oc2ccccc2)cc1 returned Env fusion inh 70.7*[16.7 µM] and PAX8 reporter 11.1.
`C[C@H](CO)N1C[C@H](C)[C@H](CN(C)S(=O)(=O)c2ccc(F)cc2)Oc2ccc(NS(=O)(=O)c3ccc(Cl)cc3)cc2CC1=O` gave Env fusion inh 58.8*[16.7 µM] and PAX8 reporter 1.1.
`CCc1c(Cc2ccccc2)ncn1CCc1ccccc1OC` gave Env fusion inh 6.7 and PAX8 reporter 78.0*.
For O=C(Nc1nc2ccc(F)cc2s1)C1=COCCO1 the results were EBV LMP1 NFkB 51.4*, Env fusion inh -23.2, N-glyco inh -23.0, Shn3 inh set2 -22.9, PAX8 reporter 12.8 and NSD2 HMT inh 12.9.
For COc1ccc(CNCCC(c2ccc(OC(C)C)cc2)c2ccccc2OC)cc1OC (stereo not drawn) the results were EBV LMP1 NFkB 10.9, Env fusion inh 46.2, N-glyco inh -5.6, Shn3 inh set2 82.4, PAX8 reporter 38.6 and NSD2 HMT inh 4.8.
COc1ccc(NC(=O)Nc2ccccc2SC)cc1OC was read as EBV LMP1 NFkB -2.8, Env fusion inh 3.9, N-glyco inh 1.8, Shn3 inh set2 -37.0, PAX8 reporter -43.8 and NSD2 HMT inh 1.6.
For O=C(Nc1cccc(F)c1)N[C@H]1CC[C@@H](CCNS(=O)(=O)c2cccc(Cl)c2)O[C@H]1CO the results were Env fusion inh 95.6*[16.7 µM] and PAX8 reporter -4.9.
O=C(CN1C(=O)c2ccccc2S1(=O)=O)c1ccccc1Cl was read as EBV LMP1 NFkB 67.3*, Env fusion inh 83.2*, N-glyco inh -23.5, Shn3 inh set2 63.0, PAX8 reporter 89.8* and NSD2 HMT inh 1.6.
`CCCC(O)C#Cc1cnc2c(c1)C(=O)N([C@H](C)CO)C[C@H](C)[C@H](CN(C)C(=O)Nc1c(C)noc1C)O2` (stereo partly drawn) gave Env fusion inh 4.8[16.7 µM] and PAX8 reporter -28.1.
For O=C(C[C@H]1C[C@@H]2c3cc(NC(=O)C4CCC4)ccc3O[C@@H]2[C@H](CO)O1)NCc1ccc2c(c1)OCO2 the results were Env fusion inh -19.2[16.7 µM] and PAX8 reporter -10.8.
C[C@H]1CN([C@@H](C)CO)S(=O)(=O)c2ccc(C#CC(C)(C)O)cc2O[C@@H]1CN(C)C(=O)CN(C)C was read as Env fusion inh -3.1[16.7 µM].
Cc1cccc(S(=O)(=O)N(C)C[C@H]2OCc3cn(nn3)CCCC(=O)N([C@H](C)CO)C[C@H]2C)c1 was read as Env fusion inh 10.4[16.7 µM].
Oc1ccccc1C=NNC(=S)Nc1ccc(F)cc1 was read as EBV LMP1 NFkB 29.8, Env fusion inh -78.1, N-glyco inh -4.2, Shn3 inh set2 90.1*, PAX8 reporter -33.7 and NSD2 HMT inh -2.1.
Screening C[C@H](CO)N1C[C@H](C)[C@H](CN(C)S(=O)(=O)c2cccs2)Oc2ccc(NC(=O)NC3CCCCC3)cc2CC1=O returned Env fusion inh 84.2*[16.7 µM] and PAX8 reporter -12.4.
O=C(NCC[C@@H]1CC[C@@H](NC(=O)Nc2cc(F)ccc2F)[C@@H](CO)O1)Nc1ccc(F)cc1 was read as Env fusion inh 19.3[16.7 µM].
For C[C@H]1CN([C@@H](C)CO)C(=O)c2c(c3ccccc3n2C)-c2ccccc2CO[C@H]1CN(C)C(=O)Nc1ccc2c(c1)OCO2 the results were Env fusion inh 37.9[16.7 µM] and PAX8 reporter inconclusive.
For N#C/C(=C\c1ccc2c(c1)OCCO2)C(=O)NC1CCCCC1 the results were EBV LMP1 NFkB 9.3, Env fusion inh -9.4, N-glyco inh 2.2, Shn3 inh set2 -26.7, PAX8 reporter 100.1* and NSD2 HMT inh -1.6.
For O=C(/C=C/c1ccc(Cl)cc1Cl)N1CCN(c2ccccc2[N+](=O)[O-])CC1 the results were EBV LMP1 NFkB 2.8, N-glyco inh -0.4, Shn3 inh set2 -4.2, PAX8 reporter 118.6* and NSD2 HMT inh 1.0.
Screening O=C(CN1C(=O)c2ccccc2S1(=O)=O)c1ccccc1 returned EBV LMP1 NFkB 61.3*, N-glyco inh -17.7, Shn3 inh set2 51.9 and NSD2 HMT inh 6.7.
Screening CCC1CCCCN1S(=O)(=O)c1ccc(NC(=O)C2CCN(C(=O)c3ccco3)CC2)cc1 (stereo not drawn) returned EBV LMP1 NFkB 0.4, Env fusion inh -2.3, N-glyco inh -1.4, Shn3 inh set2 3.8, PAX8 reporter 64.0* and NSD2 HMT inh 7.8.

Screens (PubChem BioAssay)
